From PubChem BioAssay (EPA / NIEHS)
“And” between values parts separate entries of the source, which are not always exact repeats. Equal values may be shown once. Results filed as inconclusive are left out. The source holds several records for some structures; these can differ, active in one and inactive in another. The source made the active and inactive calls. Rule for the calls: active = hit-call score of the fitted dose curve at least 0.9, where 1 is the maximum; inconclusive = response in the unintended direction; inactive = score below 0.9.

Assays:
[1] = target: human Thyroid hormone Receptor beta (TRb), THRB (gene 7068) (UniProt P10828); test: ATG_hTRb_XSP1: Attagene TRANS-FACTORIAL Multi-Species (XSP1) HepG2 Assay for human Thyroid hormone Receptor beta (TRb) (AID 2283808)
Chain of human Thyroid hormone Receptor beta (TRb), THRB (gene 7068) (P10828 whole entry, looked up, the tested form may be a part): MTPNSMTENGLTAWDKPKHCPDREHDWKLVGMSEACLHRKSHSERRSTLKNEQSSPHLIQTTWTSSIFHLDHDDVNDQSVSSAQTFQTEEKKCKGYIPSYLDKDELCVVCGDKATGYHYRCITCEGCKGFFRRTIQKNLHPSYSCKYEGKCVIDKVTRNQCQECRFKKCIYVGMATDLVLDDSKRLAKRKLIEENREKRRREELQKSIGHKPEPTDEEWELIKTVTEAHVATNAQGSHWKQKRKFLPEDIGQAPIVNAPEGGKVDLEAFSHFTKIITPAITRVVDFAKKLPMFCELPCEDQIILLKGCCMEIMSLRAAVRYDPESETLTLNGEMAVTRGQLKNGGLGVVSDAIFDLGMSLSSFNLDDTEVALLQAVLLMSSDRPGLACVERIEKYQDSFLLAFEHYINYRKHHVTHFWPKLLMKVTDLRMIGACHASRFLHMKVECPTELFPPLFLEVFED
In short: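 HepG2 cells transiently transfected with reporter units driving GAL4-UAS reporters for chimeric NR-Gal4 proteins; 24 h chemical exposure with 3 nM 6-alpha-fluorotestosterone present. Reporter mRNA quantified by RT-PCR and capillary electrophoresis, gain of signal versus DMSO.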

[2] = target: zebrafish Thyroid Hormone Receptor beta (TRb), thrb (gene 30607) (UniProt Q9PVE4); test: ATG_zfTRb_XSP1: Attagene TRANS-FACTORIAL Multi-Species (XSP1) HepG2 Assay for zebrafish Thyroid Hormone Receptor beta (TRb) (AID 2283809)
Chain of zebrafish Thyroid Hormone Receptor beta (TRb), thrb (gene 30607) (Q9PVE4 whole entry, looked up, the tested form may be a part): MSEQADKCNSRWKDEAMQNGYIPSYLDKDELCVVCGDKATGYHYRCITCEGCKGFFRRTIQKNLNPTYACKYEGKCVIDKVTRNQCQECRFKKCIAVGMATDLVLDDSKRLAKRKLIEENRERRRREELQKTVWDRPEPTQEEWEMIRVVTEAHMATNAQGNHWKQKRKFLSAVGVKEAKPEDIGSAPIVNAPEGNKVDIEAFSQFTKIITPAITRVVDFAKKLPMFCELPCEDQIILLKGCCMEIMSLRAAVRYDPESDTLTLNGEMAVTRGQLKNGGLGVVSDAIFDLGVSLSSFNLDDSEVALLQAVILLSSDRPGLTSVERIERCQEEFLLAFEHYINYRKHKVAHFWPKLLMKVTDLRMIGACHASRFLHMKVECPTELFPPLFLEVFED
In short: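 HepG2 cells transiently transfected with multiplexed GAL4-UAS reporter units expressing chimeric zebrafish TRb–Gal4. Dosed 24 h with 3 nM 6-alpha-fluorotestosterone present; reporter mRNA measured by RT-PCR, HpaI digestion and capillary electrophoresis; gain of signal versus DMSO.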

[3] = ATG_XTT_Cytotoxicity_XSP1: Cytotoxicity Assessment in the Attagene TRANS-FACTORIAL Multi-Species (XSP1) HepG2 Assay (AID 2283810)
Description: ATG_XSP1_XTT_Cytotoxicity_multi-species is a cell-based, single-readout assay that uses HepG2, a human liver cell line, with measurements taken at 24 hours after chemical dosing in a 24-well plate. Xsp1 included 3 nM 6-alpha-fluorotestosterone to partially stimulate the androgen receptor.ATG_XTT_Cytotoxicity_XSP1 is an assay component measured from the ATG_XSP1_XTT_Cytotoxicity_multi-species assay. It is designed to make measurements of cell number, a form of viability reporter, as detected with fluorescence intensity signals by XTT cytotoxicity assay technology.This assay endpoint, ATG_XTT_Cytotoxicity_XSP1, was analyzed in the positive analysis fitting direction relative to DMSO as the negative control and baseline of activity. Using a type of viability reporter, loss-of-signal activity can be used to understand changes in the viability. Furthermore, this assay endpoint can be referred to as a primary readout, because the performed assay has only produced 1 assay endpoint. […]
Human liver HepG2 cells are transiently transfected with multiple reporter transcription units (MRTUs) in 6-well plates using FuGene 6 reagent (Roche; 3 ml FuGene/1 mg DNA). […] A major difference between the CIS and TRANS system is that in CIS activities of endogenous TFs are measured, whereas the TRANS assay evaluates changes in activities of exogenous, chimeric NR-Gal4 proteins. […]

[4] = ATG_M_06_XSP2: Attagene TRANS-FACTORIAL Multi-Species (XSP2) HepG2 Assay for M06 Transcription Factor (Internal Marker) (AID 2283811);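 note: internal background marker reporter mRNA measured by RT-PCR and capillary electrophoresis; hits are increases in signal above the DMSO baseline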
In short: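 HepG2 cells transiently transfected with GAL4-UAS multi-reporter constructs, dosed 24 h with 3 nM 6-alpha-fluorotestosterone plus 1.5 nM norgestrel present to stimulate androgen receptor. Reporter mRNA quantified by RT-PCR, 6-FAM labelling, HpaI digestion and capillary electrophoresis; gain-of-signal fitted versus DMSO baseline.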

[5] = system: turtle Estrogen Receptor (ERa), gene 101933533; test: ATG_trERa_XSP2: Attagene TRANS-FACTORIAL Multi-Species (XSP2) HepG2 Assay for turtle Estrogen Receptor (ERa) (AID 2283812);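 note: human HepG2 liver cells transiently expressing turtle ERa-Gal4 chimeric receptor; actives raise reporter signal above DMSO so AC50 reflects agonist activity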
In short: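 HepG2 cells transiently transfected with GAL4-UAS reporter units expressing turtle ERa-Gal4 chimera. Reporter mRNA measured after 24 h dosing by RT-PCR, fluorescent labelling and capillary electrophoresis; gain of signal fitted versus DMSO.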

[6] = target: Estrogen receptor beta (Homo sapiens) (UniProt Q92731); test: ATG_hERb_XSP2: Attagene TRANS-FACTORIAL Multi-Species (XSP2) HepG2 Assay for human Estrogen Receptor (ERb) (AID 2283813);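 note: actives raise reporter mRNA above DMSO so AC50 reflects agonist induction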
Chain of Estrogen receptor beta (Homo sapiens) (Q92731 whole entry, looked up, the tested form may be a part): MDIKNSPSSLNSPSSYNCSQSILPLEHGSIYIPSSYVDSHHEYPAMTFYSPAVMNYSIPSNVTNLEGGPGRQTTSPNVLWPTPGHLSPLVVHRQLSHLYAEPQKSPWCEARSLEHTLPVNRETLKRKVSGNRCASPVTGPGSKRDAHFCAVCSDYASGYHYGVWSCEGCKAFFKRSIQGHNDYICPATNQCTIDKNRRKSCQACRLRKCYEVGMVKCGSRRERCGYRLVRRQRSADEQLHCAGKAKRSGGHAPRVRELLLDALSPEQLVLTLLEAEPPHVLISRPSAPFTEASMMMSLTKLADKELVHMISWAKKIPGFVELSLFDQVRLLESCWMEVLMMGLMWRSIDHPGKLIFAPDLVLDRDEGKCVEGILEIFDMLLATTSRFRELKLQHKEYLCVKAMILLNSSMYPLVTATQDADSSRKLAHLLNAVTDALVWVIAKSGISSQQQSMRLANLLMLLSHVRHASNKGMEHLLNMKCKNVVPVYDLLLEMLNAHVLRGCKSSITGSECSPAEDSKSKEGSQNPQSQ
In short: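 HepG2 cells transiently transfected with GAL4-UAS reporter units and chimeric human ERb-Gal4, 24 h exposure. Reporter mRNA quantified by RT-PCR with FAM labelling, HpaI digestion and capillary electrophoresis; gain of signal versus DMSO.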

[7] = target: GAL4 Transcription Factor (Internal Marker), GAL4 (gene 855828) (UniProt P04386); test: ATG_GAL4_XSP2: Attagene TRANS-FACTORIAL Multi-Species (XSP2) HepG2 Assay for GAL4 Transcription Factor (Internal Marker) (AID 2283814);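 note: GAL4 reporter mRNA background control in MRTU transfected cells not a receptor target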
Chain of GAL4 Transcription Factor (Internal Marker), GAL4 (gene 855828) (P04386 whole entry, looked up, the tested form may be a part): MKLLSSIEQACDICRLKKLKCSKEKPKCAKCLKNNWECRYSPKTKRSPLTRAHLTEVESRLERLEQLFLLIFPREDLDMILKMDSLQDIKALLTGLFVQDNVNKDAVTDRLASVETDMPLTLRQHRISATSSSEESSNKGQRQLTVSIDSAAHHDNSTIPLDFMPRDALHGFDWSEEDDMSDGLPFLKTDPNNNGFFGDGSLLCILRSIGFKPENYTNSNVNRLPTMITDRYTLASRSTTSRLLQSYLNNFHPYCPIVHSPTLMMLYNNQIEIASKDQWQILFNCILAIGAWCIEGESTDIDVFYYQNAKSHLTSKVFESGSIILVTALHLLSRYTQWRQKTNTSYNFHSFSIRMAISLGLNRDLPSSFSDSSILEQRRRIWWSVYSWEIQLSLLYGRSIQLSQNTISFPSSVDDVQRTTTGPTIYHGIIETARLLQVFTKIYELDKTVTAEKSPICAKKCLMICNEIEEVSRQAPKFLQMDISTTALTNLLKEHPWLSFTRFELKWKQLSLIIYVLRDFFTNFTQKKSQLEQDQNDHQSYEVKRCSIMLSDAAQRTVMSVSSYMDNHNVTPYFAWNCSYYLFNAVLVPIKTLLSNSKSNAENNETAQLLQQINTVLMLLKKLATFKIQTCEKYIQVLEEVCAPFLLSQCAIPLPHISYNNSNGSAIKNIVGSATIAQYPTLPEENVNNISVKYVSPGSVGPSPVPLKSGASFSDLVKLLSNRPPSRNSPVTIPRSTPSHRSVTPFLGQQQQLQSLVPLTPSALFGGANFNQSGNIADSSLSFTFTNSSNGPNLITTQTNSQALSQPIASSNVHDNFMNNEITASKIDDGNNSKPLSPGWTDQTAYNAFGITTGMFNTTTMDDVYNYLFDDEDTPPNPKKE
In short: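 HepG2 cells transiently transfected with GAL4-UAS reporter units, stimulated with 3 nM 6-alpha-fluorotestosterone plus 1.5 nM norgestrel, dosed 24 h. Reporter mRNA by RT-PCR/capillary electrophoresis; gain-of-signal fit versus DMSO, background control.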

[8] = target: zebrafish Estrogen Receptor (ER1), esr1 (gene 259252) (UniProt P57717); test: ATG_zfER1_XSP2: Attagene TRANS-FACTORIAL Multi-Species (XSP2) HepG2 Assay for zebrafish Estrogen Receptor (ER1) (AID 2283816)
Chain of zebrafish Estrogen Receptor (ER1), esr1 (gene 259252) (P57717 whole entry, looked up, the tested form may be a part): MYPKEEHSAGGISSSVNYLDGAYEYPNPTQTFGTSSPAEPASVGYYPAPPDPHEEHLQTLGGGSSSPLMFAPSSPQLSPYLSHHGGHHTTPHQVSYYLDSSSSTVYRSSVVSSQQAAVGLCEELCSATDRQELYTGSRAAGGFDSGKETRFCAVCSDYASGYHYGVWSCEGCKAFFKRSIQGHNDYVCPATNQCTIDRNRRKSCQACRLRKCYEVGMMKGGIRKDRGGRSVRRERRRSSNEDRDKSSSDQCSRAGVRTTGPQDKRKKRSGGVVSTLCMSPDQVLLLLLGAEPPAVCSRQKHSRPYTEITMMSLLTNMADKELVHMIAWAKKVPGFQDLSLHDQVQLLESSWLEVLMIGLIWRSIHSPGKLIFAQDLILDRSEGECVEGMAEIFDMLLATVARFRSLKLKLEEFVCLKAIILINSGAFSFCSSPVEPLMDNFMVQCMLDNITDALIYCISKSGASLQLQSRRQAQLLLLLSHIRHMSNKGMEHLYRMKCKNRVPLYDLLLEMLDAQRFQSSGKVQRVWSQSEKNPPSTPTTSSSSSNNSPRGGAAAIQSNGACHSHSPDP
In short: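 HepG2 cells transiently transfected with a GAL4-UAS reporter and a chimeric zebrafish ER1-Gal4 construct, dosed 24 h. Reporter mRNA quantified by RT-PCR, labelling, HpaI digestion and capillary electrophoresis, relative to DMSO.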

[9] = target: chicken Estrogen Receptor (ERa), ESR1 (gene 396099) (UniProt P06212); test: ATG_chERa_XSP2: Attagene TRANS-FACTORIAL Multi-Species (XSP2) HepG2 Assay for chicken Estrogen Receptor (ERa) (AID 2283817);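 note: actives raise reporter signal above DMSO so AC50 reflects ER activation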
Chain of chicken Estrogen Receptor (ERa), ESR1 (gene 396099) (P06212 whole entry, looked up, the tested form may be a part): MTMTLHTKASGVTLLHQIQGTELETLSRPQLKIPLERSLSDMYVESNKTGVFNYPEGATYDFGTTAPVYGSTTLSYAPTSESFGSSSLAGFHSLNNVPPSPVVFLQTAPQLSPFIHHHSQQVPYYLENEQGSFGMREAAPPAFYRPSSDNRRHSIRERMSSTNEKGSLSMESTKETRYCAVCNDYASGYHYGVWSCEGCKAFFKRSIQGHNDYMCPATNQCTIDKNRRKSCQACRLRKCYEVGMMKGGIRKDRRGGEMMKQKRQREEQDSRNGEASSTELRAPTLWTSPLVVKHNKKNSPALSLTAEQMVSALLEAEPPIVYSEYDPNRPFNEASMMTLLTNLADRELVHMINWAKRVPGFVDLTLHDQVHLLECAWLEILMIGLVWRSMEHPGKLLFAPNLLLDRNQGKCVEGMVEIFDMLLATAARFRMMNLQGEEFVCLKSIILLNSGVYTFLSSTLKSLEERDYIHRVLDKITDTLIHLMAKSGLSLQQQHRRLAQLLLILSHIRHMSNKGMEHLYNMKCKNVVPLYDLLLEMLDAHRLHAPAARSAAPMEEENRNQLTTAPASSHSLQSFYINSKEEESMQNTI
In short: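 HepG2 cells transiently transfected with multiplexed GAL4-UAS reporter units expressing chimeric chicken ERa-Gal4; 24 h compound exposure. Reporter mRNA measured by RT-PCR with 6-FAM labelling, HpaI digestion and capillary electrophoresis; gain-of-signal fitted versus DMSO.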

[10] = system: zebrafish Estrogen Receptor (ER2a), gene 317734; test: ATG_zfER2a_XSP2: Attagene TRANS-FACTORIAL Multi-Species (XSP2) HepG2 Assay for zebrafish Estrogen Receptor (ER2a) (AID 2283818);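 note: hits raise reporter mRNA so AC50 reflects activation of zebrafish ER2a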
In short: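 HepG2 cells transiently transfected with GAL4-UAS reporter units and chimeric zebrafish ER2a-Gal4, exposed 24 h; medium contains 3 nM 6-alpha-fluorotestosterone and 1.5 nM norgestrel. Reporter mRNA quantified by RT-PCR, HpaI digestion, capillary electrophoresis; gain versus DMSO.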

Row | Structure (SMILES) | outcome [1] | outcome [2] | outcome [3] | outcome [4] | AC50 [5] | AC50 [6] | outcome [7] | AC50 [8] | AC50 [9] | AC50 [10] | outcome [8]
1 | O=C(c1ccc(O)cc1)c1ccc(O)cc1O | inactive | inactive | inactive | inactive | 3.24 µM (active) | 1.6 µM (active) | inactive | 4.75 µM (active) | 3.03 µM (active) | 2.27 µM (active) | –
2 | COC(=O)c1c(C)cc(O)c(C)c1O | – | – | – | inactive | 8.55 µM (active) and 31.2 µM (active) | 8.13 µM (active) and 12.3 µM (active) | inactive | 27.5 µM (active) | 19.8 µM (active) and 28.8 µM (active) | 7.57 µM (active) and 27.3 µM (active) | inactive
